In PubChem BioAssay (NCI):
Values joined by “and” are separate entries in the source; they are usually repeats but may differ in a detail not shown here. Equal entries are not always repeated. The panel holds about 79,000 compounds, 15% with a hit somewhere; the sample as a whole holds those more often. Values without a mark were called inactive. Active and inactive are the calls of the source. Cut-off read from the data, not from the text of the source: active = growth inhibition above about 70%; inactive = the rest.

Tests used:
[1] = NCI Yeast Anticancer Drug Screen. Data for the rad50 strain (AID 155);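 note: 0% = growth of vehicle-only cultures of the same strain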; details: S. cerevisiae rad50 strain growth inhibition, hits give high values
Procedure, shortened: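 Genetically altered yeast (DNA repair pathway); compound treatment; growth inhibition vs vehicle ctrl.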

[2] = NCI Yeast Anticancer Drug Screen. Data for the mec2-1 strain (AID 157); details: S. cerevisiae mec2-1 strain, hits give high values
Procedure, shortened: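 Growth inhibition is read against vehicle-treated controls after compound exposure of the mec2-1 yeast strain, which is defective in DNA damage repair or cell cycle control.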

[3] = NCI Yeast Anticancer Drug Screen. Data for the sgs1 mgt1 strain (AID 161);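 note: 0% = growth of cultures given vehicle only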; details: S. cerevisiae sgs1 mgt1 strain, hits give high values
Procedure, shortened: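 Percent growth inhibition was derived by comparing compound-exposed mutant yeast with vehicle-exposed cultures. The strain carries alterations in DNA damage repair.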

[4] = NCI Yeast Anticancer Drug Screen. Data for the cln2 rad14 strain (AID 165);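 note: 0% = growth equal to vehicle treated cultures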; details: S. cerevisiae cln2 rad14 strain, hits give high values
Procedure, shortened: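 Growth inhibition, relative to vehicle-treated controls, is the read-out. The test organism is a yeast strain with defined genetic alterations, cln2 rad14.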

[5] = NCI Yeast Anticancer Drug Screen. Data for the bub3 strain (AID 167); details: S. cerevisiae bub3 mutant strain, hits give high values
Procedure, shortened: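 Yeast carrying a defined mutation is treated with each compound, and growth is compared with that of vehicle-exposed cells to give inhibition.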

[6] = NCI Yeast Anticancer Drug Screen. Data for the wt2 strain (AID 169);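 note: 0% = growth of vehicle-treated yeast cultures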; details: S. cerevisiae wt2 strain growth inhibition, hits give high values
Procedure, shortened: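 Compound exposure of yeast; growth compared with vehicle controls; inhibition reported.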

[7] = NCI Yeast Anticancer Drug Screen. Data for the mlh1 rad18 strain (AID 175); details: S. cerevisiae mlh1 rad18 strain growth inhibition, hits give high values
Procedure, shortened: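 Cells of a genetically altered yeast strain, deficient in DNA damage repair, were treated with compound. Their growth was then compared with that of vehicle-treated cultures to give inhibition.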

[8] = at 5.0 µM (retest, dose inferred, filed as 0.5)
[9] = at 50.0 µM (retest, dose inferred, filed as 5.0)

For Cc1cc(=O)[nH]c2ccc(Cc3ccc(N)cc3)cc12, the growth inhibition [1, 8] was -3%, the growth inhibition [1, 9] was 12% and the growth inhibition ([1]; at 50.0 µM) was 6.25% and 15.6%. The growth inhibition [2, 8] was 9%, the growth inhibition [2, 9] was 22% and the growth inhibition ([2]; at 50.0 µM) was 1.7% and 0.45%. For the same compound, the growth inhibition [3, 8] was 15%, the growth inhibition [3, 9] was 27% and the growth inhibition ([3]; at 50.0 µM) was 14.6% and 1.2%. For the same compound, the growth inhibition [4, 8] was 0%, the growth inhibition [4, 9] was -2% and the growth inhibition ([4]; at 50.0 µM) was 13.2% and 31.4%. The growth inhibition [5, 8] was 3%, the growth inhibition [5, 9] was 10% and the growth inhibition ([5]; at 50.0 µM) was 19.1% and -13.5%.
For c1ccc2nc3c(ccc4ccccc43)cc2c1, the growth inhibition [1, 8] was 22%, the growth inhibition [1, 9] was 31% and the growth inhibition ([1]; at 50.0 µM) was 86% (active). The growth inhibition [2, 8] was 41%, the growth inhibition [2, 9] was 45% and the growth inhibition ([2]; at 50.0 µM) was 75.9% (active). For the same compound, the growth inhibition [3, 8] was -17%, the growth inhibition [3, 9] was 94% (active) and the growth inhibition ([3]; at 50.0 µM) was 84.5% (active). The growth inhibition [4, 8] was 5%, the growth inhibition [4, 9] was 91% (active) and the growth inhibition ([4]; at 50.0 µM) was 68.7%. For the same compound, the growth inhibition [5, 8] was 0%, the growth inhibition [5, 9] was 99% (active) and the growth inhibition ([5]; at 50.0 µM) was 84% (active). The growth inhibition ([6]; at 1.2 µM) was 18%, the growth inhibition ([6]; at 3.7 µM) was 16% and the growth inhibition ([6]; at 11.0 µM) was 64%. The growth inhibition ([6]; at 33.0 µM) was 94% (active), the growth inhibition ([6]; at 100.0 µM) was 89% (active) and the growth inhibition [7, 8] was 20%. The growth inhibition [7, 9] was 49% and the growth inhibition ([7]; at 50.0 µM) was 83% (active).
In the case of CCCCCC(C)c1ccc(O)c(C)c1 (stereo not given), the growth inhibition [1, 8] is reported as 49%, the growth inhibition [1, 9] is reported as 94% (active) and the growth inhibition ([1]; at 50.0 µM) is reported as 81.7% (active). The growth inhibition [2, 8] was 49%, the growth inhibition [2, 9] was 95% (active) and the growth inhibition ([2]; at 50.0 µM) was 56.2%. The growth inhibition [3, 8] was -10%, the growth inhibition [3, 9] was 43% and the growth inhibition ([3]; at 50.0 µM) was 68.9%. For the same compound, the growth inhibition [4, 8] was 41%, the growth inhibition [4, 9] was 75% (active) and the growth inhibition ([4]; at 50.0 µM) was 61.7%. For the same compound, the growth inhibition [5, 8] was 32%, the growth inhibition [5, 9] was 55% and the growth inhibition ([5]; at 50.0 µM) was 86.1% (active). It also gave a growth inhibition ([6]; at 1.2 µM) of 4%, a growth inhibition ([6]; at 3.7 µM) of -2% and a growth inhibition ([6]; at 11.0 µM) of -6%. The growth inhibition ([6]; at 33.0 µM) was 0%, the growth inhibition ([6]; at 100.0 µM) was 99% (active) and the growth inhibition [7, 8] was 45%. For the same compound, the growth inhibition [7, 9] was 99% (active) and the growth inhibition ([7]; at 50.0 µM) was 72.5% (active).
With Cc1ccc(S(=O)(=O)NC2CCCCCCC2)cc1 the growth inhibition [1, 8] was 45%, the growth inhibition [1, 9] was 96% (active) and the growth inhibition ([1]; at 50.0 µM) was 77% (active). The growth inhibition [2, 8] was 30%, the growth inhibition [2, 9] was 89% (active) and the growth inhibition ([2]; at 50.0 µM) was 64.2%. The growth inhibition [3, 8] was 42%, the growth inhibition [3, 9] was 16% and the growth inhibition ([3]; at 50.0 µM) was 79% (active). The growth inhibition [4, 8] was 48%, the growth inhibition [4, 9] was 46% and the growth inhibition ([4]; at 50.0 µM) was 60%. The growth inhibition [5, 8] was 97% (active), the growth inhibition [5, 9] was 95% (active) and the growth inhibition ([5]; at 50.0 µM) was 89.3% (active). The growth inhibition ([6]; at 1.2 µM) was -4%, the growth inhibition ([6]; at 3.7 µM) was -17% and the growth inhibition ([6]; at 11.0 µM) was -23%. The growth inhibition ([6]; at 33.0 µM) was 23% and the growth inhibition ([6]; at 100.0 µM) was 98% (active).
In the case of COc1ccc(CC(=O)c2ccc(O)cc2O)cc1, the growth inhibition [1, 8] is reported as 30%, the growth inhibition [1, 9] is reported as 90% (active) and the growth inhibition ([1]; at 50.0 µM) is reported as 49.5%. For the same compound, the growth inhibition [2, 8] was 38%, the growth inhibition [2, 9] was 80% (active) and the growth inhibition ([2]; at 50.0 µM) was 42.3%. For the same compound, the growth inhibition [3, 8] was -22%, the growth inhibition [3, 9] was 73% (active) and the growth inhibition ([3]; at 50.0 µM) was 54.8%. For the same compound, the growth inhibition [4, 8] was 64%, the growth inhibition [4, 9] was 76% (active) and the growth inhibition ([4]; at 50.0 µM) was 52.2%. The growth inhibition [5, 8] was -6%, the growth inhibition [5, 9] was 71% (active) and the growth inhibition ([5]; at 50.0 µM) was 77.1% (active). For the same compound, the growth inhibition ([6]; at 1.2 µM) was -4%, the growth inhibition ([6]; at 3.7 µM) was -4% and the growth inhibition ([6]; at 11.0 µM) was -13%. For the same compound, the growth inhibition ([6]; at 33.0 µM) was 14%, the growth inhibition ([6]; at 100.0 µM) was 91% (active) and the growth inhibition [7, 8] was 19%. The growth inhibition [7, 9] was 97% (active) and the growth inhibition ([7]; at 50.0 µM) was 53.1%.
In the case of CCOC(=O)c1c[nH]c2cc(C(F)(F)F)ccc2c1=O, the growth inhibition [1, 8] is reported as 52%, the growth inhibition [1, 9] is reported as 93% (active) and the growth inhibition ([1]; at 50.0 µM) is reported as 52%. For the same compound, the growth inhibition [2, 8] was 74% (active), the growth inhibition [2, 9] was 96% (active) and the growth inhibition ([2]; at 50.0 µM) was -0.25%. It also gave a growth inhibition [3, 8] of -23%, a growth inhibition [3, 9] of -11% and a growth inhibition ([3]; at 50.0 µM) of 26.3%. It also gave a growth inhibition [4, 8] of 9%, a growth inhibition [4, 9] of 24% and a growth inhibition ([4]; at 50.0 µM) of 9.15%. It also gave a growth inhibition [5, 8] of 22%, a growth inhibition [5, 9] of 2% and a growth inhibition ([5]; at 50.0 µM) of 69.9%. For the same compound, the growth inhibition ([6]; at 1.2 µM) was -3%, the growth inhibition ([6]; at 3.7 µM) was -8% and the growth inhibition ([6]; at 11.0 µM) was -9%. The growth inhibition ([6]; at 33.0 µM) was -10%, the growth inhibition ([6]; at 100.0 µM) was -10% and the growth inhibition [7, 8] was 56%. For the same compound, the growth inhibition [7, 9] was 99% (active) and the growth inhibition ([7]; at 50.0 µM) was 1.5%.
With Fc1ccccc1-c1ncc(-c2ccccc2)o1 the growth inhibition [1, 8] was 65%, the growth inhibition [1, 9] was 96% (active) and the growth inhibition ([1]; at 50.0 µM) was 23.4%. For the same compound, the growth inhibition [2, 8] was 60%, the growth inhibition [2, 9] was 94% (active) and the growth inhibition ([2]; at 50.0 µM) was 22.2%. It also gave a growth inhibition [3, 8] of -14%, a growth inhibition [3, 9] of 60% and a growth inhibition ([3]; at 50.0 µM) of 51.8%. The growth inhibition [4, 8] was 39%, the growth inhibition [4, 9] was 70% (active) and the growth inhibition ([4]; at 50.0 µM) was 13.7%. For the same compound, the growth inhibition [5, 8] was 24%, the growth inhibition [5, 9] was 82% (active) and the growth inhibition ([5]; at 50.0 µM) was 16.7%. For the same compound, the growth inhibition ([6]; at 1.2 µM) was -1%, the growth inhibition ([6]; at 3.7 µM) was -3% and the growth inhibition ([6]; at 11.0 µM) was -10%. It also gave a growth inhibition ([6]; at 33.0 µM) of -2%, a growth inhibition ([6]; at 100.0 µM) of 28% and a growth inhibition [7, 8] of 36%. For the same compound, the growth inhibition [7, 9] was 91% (active) and the growth inhibition ([7]; at 50.0 µM) was 4.3%.
For CN(C)C(=Nc1nc(=[N+](C)C)ss1)N(C)C, the growth inhibition [1, 8] was -17%, the growth inhibition [1, 9] was -10% and the growth inhibition ([1]; at 50.0 µM) was 93% (active). The growth inhibition [2, 8] was 3%, the growth inhibition [2, 9] was 8% and the growth inhibition ([2]; at 50.0 µM) was 44.2%. For the same compound, the growth inhibition [3, 8] was 8%, the growth inhibition [3, 9] was -19% and the growth inhibition ([3]; at 50.0 µM) was 86% (active). It also gave a growth inhibition [4, 8] of 12%, a growth inhibition [4, 9] of 13% and a growth inhibition ([4]; at 50.0 µM) of 30.4%. It also gave a growth inhibition [5, 8] of 10%, a growth inhibition [5, 9] of 10% and a growth inhibition ([5]; at 50.0 µM) of 49.4%.
